# Where “and” joins values, the source holds several entries; their conditions need not be identical. Equal values may be shown once. A number with no mark means an inactive call. Calls of active or inactive are those of the source. Rule as the data show it: active = remaining activity below about 50%; inactive = the rest.
# Molecular target: Phospholipase D2 (Homo sapiens) (UniProt O14939)
# Assay: cellular phospholipase D2 activity inhibition – cell-based, HEK293, single concentration (AID 602143);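 also: tested at 200 nM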
# Details: HEK293 cellular PLD2 activity, percent of control; active compounds read low
# Phospholipase D2 (Homo sapiens), sequence (O14939 whole entry, looked up): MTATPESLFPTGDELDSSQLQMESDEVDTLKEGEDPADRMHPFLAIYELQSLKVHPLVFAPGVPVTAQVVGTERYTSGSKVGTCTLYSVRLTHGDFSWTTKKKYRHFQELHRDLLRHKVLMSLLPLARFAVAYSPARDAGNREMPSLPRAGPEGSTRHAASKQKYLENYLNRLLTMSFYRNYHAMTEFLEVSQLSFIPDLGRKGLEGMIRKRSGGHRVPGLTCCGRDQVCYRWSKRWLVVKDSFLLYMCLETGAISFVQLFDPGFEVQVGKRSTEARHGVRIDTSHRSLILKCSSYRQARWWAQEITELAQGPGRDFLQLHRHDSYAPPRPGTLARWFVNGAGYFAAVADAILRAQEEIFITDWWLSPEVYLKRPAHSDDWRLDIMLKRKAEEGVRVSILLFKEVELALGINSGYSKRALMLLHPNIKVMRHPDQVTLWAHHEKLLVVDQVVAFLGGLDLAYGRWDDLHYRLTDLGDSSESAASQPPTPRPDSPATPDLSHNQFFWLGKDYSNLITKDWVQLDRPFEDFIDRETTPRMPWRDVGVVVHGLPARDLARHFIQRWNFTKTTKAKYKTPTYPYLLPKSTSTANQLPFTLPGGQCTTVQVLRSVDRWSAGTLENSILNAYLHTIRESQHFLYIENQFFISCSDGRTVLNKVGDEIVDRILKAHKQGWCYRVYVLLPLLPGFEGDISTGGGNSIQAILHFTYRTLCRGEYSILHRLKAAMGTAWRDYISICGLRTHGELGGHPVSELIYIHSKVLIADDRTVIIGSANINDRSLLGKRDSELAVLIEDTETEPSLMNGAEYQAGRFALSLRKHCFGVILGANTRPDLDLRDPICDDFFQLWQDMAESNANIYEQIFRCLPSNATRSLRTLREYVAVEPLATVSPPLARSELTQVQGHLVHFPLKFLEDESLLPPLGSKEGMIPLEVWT
# Phospholipase D2 (Homo sapiens), sequence (O14939 whole entry, looked up): as above
row,SMILES,remaining activity
1,CC(C)[C@@H](CN1CCC2(CC1)C(=O)NCN2c1ccccc1)NC(=O)c1ccc(Cl)cc1,59.4%
2,O=C(NCCCCCCN1CCC2(CC1)C(=O)NCN2c1ccccc1)c1cnc2ccccc2c1,127%
3,CCCCCC(=O)N(CCN1CCC2(CC1)C(=O)NCN2c1cccc(F)c1)C(=O)CCCCC,73.1%
4,O=C(NCCN1CCC2(CC1)C(=O)NCN2c1ccc(Cl)cc1)c1cnc2ccccc2c1,29.7% (active)
5,O=C1c2ccccc2C(=O)N1CCCN1CCC2(CC1)C(=O)NCN2c1ccccc1,81%
6,O=C(NCCN1CCC2(CC1)C(=O)NCN2c1cccc(F)c1)c1ccc2c(c1)C(=O)OC2=O,66.5%
7,O=C(NCCN1CCC2(CC1)C(=O)NCN2c1cccc(F)c1)c1c(F)cccc1F,88%
8,O=C(NCCN1CCC2(CC1)C(=O)NCN2c1ccc(F)cc1)c1ccc2cc(F)ccc2c1,61.1%
9,O=C(NCCN1CCC2(CC1)C(=O)NCN2c1ccc(F)c(F)c1)c1ccc(F)cc1,49.6% (active)
10,O=C(NCCCN1CCC2(CC1)C(=O)NCN2c1ccccc1)c1cnc2ccccc2c1,96.4%
11,CCC(=O)N[C@@H](C)CN1CCC2(CC1)C(=O)NCN2c1ccccc1,95.3%
12,Cc1ccc(C(=O)NCCN2CCC3(CC2)C(=O)NCN3c2ccccc2)c(O)c1,85%
13,O=C(NCCN1CCC2(CC1)C(=O)NCN2c1cccc(F)c1)c1ccc(OC(F)(F)F)cc1,78%
14,C[C@@H](CN1CCC2(CC1)C(=O)NCN2c1ccccc1)NC(=O)[C@@H]1C[C@H]1c1ccccc1,75.9%
15,O=C(c1ccc2ccccc2c1)N1CC(N2CCC3(CC2)C(=O)NCN3c2ccccc2)C1,72.6%
16,O=C(NCCN1CCC2(CC1)C(=O)NCN2c1cccc(F)c1)c1ccc(-c2ccccc2)cc1,101%
17,COc1cc(C(=O)NCCN2CCC3(CC2)C(=O)NCN3c2ccccc2)ccc1N,38.8% (active)
18,O=C(NCCN1CCC2(CC1)C(=O)NCN2c1ccccc1)C1(c2ccccc2)CCC1,87.6%

row,SMILES,remaining activity
1,CN1CN(c2ccccc2)C2(CCN(CCNC(=O)c3ccc4ccccc4c3)CC2)C1=O,57.9%
2,COc1ccc(CC(=O)NCCN2CCC3(CC2)C(=O)NCN3c2cccc(F)c2)cc1OC,102% and 91.9%
3,Cc1cccc(C(=O)N[C@@H](C)CN2CCC3(CC2)C(=O)NCN3c2ccccc2)c1,83.2%
4,O=C(CCc1ccc(F)cc1)NCCN1CCC2(CC1)C(=O)NCN2c1ccccc1,102%
5,O=C(c1ccc2ccccc2c1)N1CC(N2CCC(n3c(=O)[nH]c4ccccc43)CC2)C1,64.3%
6,C[C@@H](CN1CCC2(CC1)C(=O)NCN2c1ccc(F)c(F)c1)NC(=O)c1ccc(Cl)cc1,14.9% (active)
7,CC1(C)C(C(=O)NCCN2CCC3(CC2)C(=O)NCN3c2ccccc2)C1(C)C,122%
8,O=C(NCCN1CCC2(CC1)C(=O)NCN2c1ccc(Cl)cc1)c1ccc2ccccc2c1,54.4%
9,O=C(NCCN1CCC2(CC1)C(=O)NCN2c1ccccc1)c1ccnnc1,101%
10,C[C@H](CN1CCC2(CC1)C(=O)NCN2c1ccccc1)NC(=O)c1cc(Br)c(Br)o1,85.7%
11,O=C(NCCN1CCC2(CC1)C(=O)NCN2c1ccc(Cl)cc1)c1cc2ccccc2[nH]1,48.1% (active)
12,O=C(NCCN1CCC2(CC1)C(=O)NCN2c1ccccc1)c1cc2ccccc2s1,10.3% (active)
13,O=C(NCCN1CCC2(CC1)C(=O)NCN2c1ccccc1)c1ncccc1F,82.2%
14,O=C(Cc1ccccc1Br)NCCN1CCC2(CC1)C(=O)NCN2c1cccc(F)c1,117%
15,O=C(c1cnc2ccccc2c1)N1CC(N2CCC3(CC2)C(=O)NCN3c2ccccc2)C1,70%
16,O=C(NCCN1CCC2(CC1)C(=O)NCN2c1ccccc1)c1cc2cccnc2s1,79.2%
17,O=C(NCCN1CCC2(CC1)C(=O)NCN2c1ccccc1)C(c1ccccc1)c1ccccc1,74.8%

# Reference: PubChem BioAssay AID602143 (Vanderbilt Specialized Chemistry Center, 2011)
